Source: the supplement of paper PMC10646978
± gives the standard deviation.

Assays:
Conditions in all cases: modulator concentration 10 µM
[1] = system: RAW-Dual (murine macrophage reporter line); assay: NF-kB reporter (SEAP) activity fold change vs agonist alone; higher = enhanced NF-kB activity
Summary of the method: (§1)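 RAW-Dual murine macrophage reporter cells were plated at 50 000 per well in 384-well plates, pin-transferred compound to 10 μM final, and pre-incubated for 1 hour at 37 °C before a PRR agonist was added and the cells incubated overnight. NF-κB activity was read from supernatant SEAP with QUANTI-Blue at 620 nm absorbance, and IRF activity from Lucia luciferase with QUANTI-Luc by luminescence. Each signal was expressed as fold change by dividing by the mean agonist-only control on the same plate. Two replicate plates were averaged, with errors obtained by propagation.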

[2] = system: RAW-Dual (murine macrophage reporter line); assay: IRF reporter (Lucia luciferase) activity fold change vs agonist alone; higher = enhanced IRF activity
Summary of the method: as §1

[3] = system: RAW-Dual (murine macrophage reporter line); assay: viability score (confluency relative to resting cells, overnight) (fraction); higher = more viable, active = viable (0.7 or more)
Summary of the method: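 Confluency was the readout: RAW-Dual macrophages were imaged with IncuCyte after an overnight exposure to compound at 10 μM final. IncuCyte software produced two masks over all imaged wells. The viability score expresses confluency against resting cells, and both masks had to exceed 70% of resting cells for a compound to meet the cutoff.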

[4] = agonist: CpG ODN 1826 0.5 ug/mL

Structure (SMILES) | NF-kB reporter [1, 4] | NF-kB reporter ([1]; agonist: LPS 0.1 ug/mL) | NF-kB reporter ([1]; agonist: MPLA […]) | IRF reporter ([2]; agonist: 3'3'-cGAMP 10 ug/mL) | IRF reporter ([2]; agonist: LPS 0.1 ug/mL) | IRF reporter ([2]; agonist: MPLA […]) | viability score [3]
COc1ccc(C2NN(Cc3ccccc3)C3C(=O)N(C)C(=O)C23)cc1 (centres undefined) | 0.902 ± 0.058 | 0.945 ± 0.088 | 1.13 ± 0.086 | 1.26 ± 0.068 | 1.33 ± 0.29 | 1.46 ± 0.5 | 0.955 (active)
Cc1cccc(C)c1OCC(=O)N[C@@H](Cc1ccccc1)[C@@H](O)C[C@H](Cc1ccccc1)NC(=O)[C@H](C(C)C)N1CCCNC1=O | 0.665 ± 0.082 | 0.889 ± 0.058 | 1.24 ± 0.12 | 0.67 ± 0.04 | 1.2 ± 0.071 | 1.37 ± 0.12 | 1.02 (active)
CC1=CC(=NS(=O)(=O)c2ccc(C)cc2)C=C(Cl)C1=O | 0.635 ± 0.068 | 0.706 ± 0.038 | 0.68 ± 0.062 | 0.451 ± 0.02 | 0.611 ± 0.04 | 0.428 ± 0.038 | 0.89 (active)
CN1C[C@@H]2c3ccccc3Oc3ccc(Cl)cc3[C@H]2C1.O=C(O)/C=C\C(=O)O | 0.164 ± 0.03 | 0.821 ± 0.14 | 0.908 ± 0.14 | 0.475 ± 0.044 | 0.914 ± 0.088 | 1.07 ± 0.13 | 0.252 (inactive)
O=C(Nc1ccc(S(=O)(=O)N2CCOCC2)cc1)c1ccc(Br)s1 | 1.14 ± 0.13 | 1.02 ± 0.092 | 1.01 ± 0.029 | 0.521 ± 0.021 | 1.05 ± 0.065 | 1.12 ± 0.12 | 0.995 (active)
O=C(NC1CCC(F)(F)CC1)c1cc(Br)cs1 | 1.13 ± 0.064 | 0.996 ± 0.075 | 0.984 ± 0.04 | 0.833 ± 0.051 | 1.04 ± 0.052 | 1.03 ± 0.15 | 0.999 (active)
O=C(Nc1ccc([N+](=O)[O-])cc1Cl)c1ccc([N+](=O)[O-])cc1 | 0.961 ± 0.083 | 1.07 ± 0.069 | 0.937 ± 0.06 | 0.937 ± 0.032 | 1.48 ± 0.11 | 1.23 ± 0.3 | 1.01 (active)
CCOc1ccc(C=C2SC(=S)N(C)C2=O)cc1 | 0.96 ± 0.075 | 1.01 ± 0.072 | 0.905 ± 0.073 | 0.962 ± 0.049 | 1.39 ± 0.15 | 1.3 ± 0.23 | 1.01 (active)
COC(C(=O)NNC(=O)c1ccccc1Cl)c1ccccc1 (centres undefined) | 1.3 ± 0.1 | 1.1 ± 0.1 | 1.11 ± 0.1 | 0.618 ± 0.39 | 0.993 ± 0.069 | 0.863 ± 0.081 | 1.01 (active)
O=C(NCCN1CCN(c2ccc(Cl)cc2)CC1)c1ccncc1 | 0.974 ± 0.076 | 0.99 ± 0.076 | 1.01 ± 0.027 | 1.01 ± 0.053 | 1.02 ± 0.081 | 0.986 ± 0.097 | 0.998 (active)
CCN(CC)c1nc(-c2ccccc2Cl)c2cc(Br)ccc2n1 | 0.999 ± 0.081 | 0.975 ± 0.1 | 1.02 ± 0.042 | 0.786 ± 0.058 | 1.05 ± 0.14 | 1.14 ± 0.25 | 1 (active)
O=[N+]([O-])c1ccc(C=CC=Nc2ccc(-c3nc4ccccc4s3)c(O)c2)cc1 | 0.813 ± 0.06 | 1.04 ± 0.067 | 0.971 ± 0.034 | 0.746 ± 0.042 | 0.973 ± 0.082 | 0.946 ± 0.079 | 0.994 (active)
O=Cc1c[nH]c2ccccc12 | 0.913 ± 0.2 | 1.5 ± 0.14 | 1.4 ± 0.23 | 0.982 ± 0.04 | 1.25 ± 0.26 | 1.54 ± 0.16 | 0.985 (active)
Cc1cc(I)cc2c1NC(c1cccc([N+](=O)[O-])c1)C1CC=CC21 (centres undefined) | 0.921 ± 0.079 | 0.795 ± 0.058 | 0.867 ± 0.089 | 0.497 ± 0.039 | 1.17 ± 0.23 | 1.13 ± 0.25 | 1.02 (active)
CCCc1nn(C)c2c(=O)[nH]c(-c3cc(S(=O)(=O)N4CCN(C)CC4)ccc3OCC)nc12 | 0.951 ± 0.23 | 1.03 ± 0.07 | 1 ± 0.068 | 0.928 ± 0.036 | 1.25 ± 0.16 | 1.37 ± 0.22 | 0.986 (active)
O=C(Cc1ccccc1)NCC(O)Cn1ccccc1=O (centres undefined) | 0.84 ± 0.037 | 0.9 ± 0.12 | 1.02 ± 0.067 | 1.04 ± 0.072 | 1.26 ± 0.25 | 1.43 ± 0.42 | 1 (active)
Cc1ccc(NC(=O)CN2C(=O)c3ccccc3C2=O)c(C(=O)O)c1 | 0.789 ± 0.077 | 0.894 ± 0.057 | 1.05 ± 0.091 | 0.982 ± 0.049 | 1.32 ± 0.098 | 1.5 ± 0.18 | 1.02 (active)
CC(O)(CNC(=O)NCc1ccc(F)cc1)c1ccc(-c2ccccc2)cc1 (centres undefined) | 0.998 ± 0.053 | 1.14 ± 0.12 | 0.873 ± 0.077 | 1.08 ± 0.056 | 1.32 ± 0.1 | 1.62 ± 0.14 | 0.966 (active)
CN(C)CC(c1ccc(O)cc1)C1(O)CCCCC1.O=C(O)CCC(=O)O (centres undefined) | 0.101 ± 0.0077 | 0.562 ± 0.045 | 0.531 ± 0.031 | 0.913 ± 0.075 | 1.29 ± 0.29 | 1.18 ± 0.36 | 0.633 (inactive)
CC(NC(=O)C1CCN(S(=O)(=O)N2CCCC2)CC1)c1ccc(F)cc1 (centres undefined) | 1.08 ± 0.054 | 1.05 ± 0.082 | 0.928 ± 0.041 | 0.953 ± 0.051 | 1.25 ± 0.085 | 1.09 ± 0.15 | 0.992 (active)
COc1ccc(C=NNC(=O)c2ccc(CN3CCOCC3)cc2)cc1[N+](=O)[O-] | 1.01 ± 0.085 | 1.06 ± 0.089 | 0.961 ± 0.067 | 1.04 ± 0.039 | 1.47 ± 0.14 | 1.28 ± 0.11 | 0.988 (active)
CC(C)C(=O)c1c(C(C)C)nn2ccccc12 | 1.59 ± 0.12 | 1.2 ± 0.086 | 1.21 ± 0.032 | 0.808 ± 0.076 | 0.938 ± 0.031 | 0.926 ± 0.088 | 0.957 (active)
CC12CCC3c4ccc(O)cc4CCC3C1CC(O)C2O (centres undefined) | 1.17 ± 0.28 | 1.28 ± 0.075 | 1.24 ± 0.093 | 0.596 ± 0.022 | 1.39 ± 0.16 | 1.44 ± 0.14 | 0.97 (active)
COCCNCCOc1cc(C)c(Cl)c(C)c1 | 0.908 ± 0.078 | 0.952 ± 0.045 | 0.932 ± 0.085 | 0.947 ± 0.049 | 1.52 ± 0.098 | 1.67 ± 0.17 | 0.974 (active)
COc1cc(=O)n(C)cc1C(=O)Nc1cccnc1 | 1.06 ± 0.065 | 0.817 ± 0.13 | 1.06 ± 0.065 | 0.943 ± 0.064 | 0.899 ± 0.17 | 0.915 ± 0.25 | 0.967 (active)
CC(C)CN(C[C@@H](O)[C@H](Cc1ccccc1)NC(=O)O[C@H]1CO[C@H]2OCC[C@H]21)S(=O)(=O)c1ccc(N)cc1 | 1.74 ± 0.13 | 1.08 ± 0.054 | 1.85 ± 0.069 | 0.916 ± 0.053 | 1.04 ± 0.071 | 1.02 ± 0.1 | 0.997 (active)
COC(=O)C1=C(C)NC(C)=C(C(=O)OCC(C)C)C1c1ccccc1[N+](=O)[O-] (centres undefined) | 0.884 ± 0.092 | 0.81 ± 0.05 | 0.748 ± 0.075 | 0.371 ± 0.017 | 0.783 ± 0.066 | 0.562 ± 0.052 | 0.923 (active)
